Structures are written as SMILES. About 2,800 (6%) of roughly 47,000 compounds were called active. The sample as a whole holds a higher share of actives than the screen did. Values without a mark were called inactive. Cut-off read from the data, not from the text of the source: active = z-score above about 3 (passing the limit was not always enough); inactive = the rest.

This passage reports z-score results from PubChem BioAssay AID1347074 (Center for Chemical Genomics, University of Michigan, 2019).

The target of this test is Endoribonuclease Dicer (Homo sapiens) (UniProt Q9UPY3). As to the kind of experiment: inhibitors of Dicer pre-microRNA processing, primary screen, biochemical, cat-ELCCA, chemiluminescence (AID 1347074).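 Note: plate controls were vehicle for no effect and no enzyme for full effect; higher signal means more uncleaved substrate so more Dicer inhibition.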 The following applies: cat-ELCCA pre-miR-21 Dicer processing, at 25 µM, stronger effect = higher value.
Chain of Endoribonuclease Dicer (Homo sapiens) (Q9UPY3 whole entry, looked up): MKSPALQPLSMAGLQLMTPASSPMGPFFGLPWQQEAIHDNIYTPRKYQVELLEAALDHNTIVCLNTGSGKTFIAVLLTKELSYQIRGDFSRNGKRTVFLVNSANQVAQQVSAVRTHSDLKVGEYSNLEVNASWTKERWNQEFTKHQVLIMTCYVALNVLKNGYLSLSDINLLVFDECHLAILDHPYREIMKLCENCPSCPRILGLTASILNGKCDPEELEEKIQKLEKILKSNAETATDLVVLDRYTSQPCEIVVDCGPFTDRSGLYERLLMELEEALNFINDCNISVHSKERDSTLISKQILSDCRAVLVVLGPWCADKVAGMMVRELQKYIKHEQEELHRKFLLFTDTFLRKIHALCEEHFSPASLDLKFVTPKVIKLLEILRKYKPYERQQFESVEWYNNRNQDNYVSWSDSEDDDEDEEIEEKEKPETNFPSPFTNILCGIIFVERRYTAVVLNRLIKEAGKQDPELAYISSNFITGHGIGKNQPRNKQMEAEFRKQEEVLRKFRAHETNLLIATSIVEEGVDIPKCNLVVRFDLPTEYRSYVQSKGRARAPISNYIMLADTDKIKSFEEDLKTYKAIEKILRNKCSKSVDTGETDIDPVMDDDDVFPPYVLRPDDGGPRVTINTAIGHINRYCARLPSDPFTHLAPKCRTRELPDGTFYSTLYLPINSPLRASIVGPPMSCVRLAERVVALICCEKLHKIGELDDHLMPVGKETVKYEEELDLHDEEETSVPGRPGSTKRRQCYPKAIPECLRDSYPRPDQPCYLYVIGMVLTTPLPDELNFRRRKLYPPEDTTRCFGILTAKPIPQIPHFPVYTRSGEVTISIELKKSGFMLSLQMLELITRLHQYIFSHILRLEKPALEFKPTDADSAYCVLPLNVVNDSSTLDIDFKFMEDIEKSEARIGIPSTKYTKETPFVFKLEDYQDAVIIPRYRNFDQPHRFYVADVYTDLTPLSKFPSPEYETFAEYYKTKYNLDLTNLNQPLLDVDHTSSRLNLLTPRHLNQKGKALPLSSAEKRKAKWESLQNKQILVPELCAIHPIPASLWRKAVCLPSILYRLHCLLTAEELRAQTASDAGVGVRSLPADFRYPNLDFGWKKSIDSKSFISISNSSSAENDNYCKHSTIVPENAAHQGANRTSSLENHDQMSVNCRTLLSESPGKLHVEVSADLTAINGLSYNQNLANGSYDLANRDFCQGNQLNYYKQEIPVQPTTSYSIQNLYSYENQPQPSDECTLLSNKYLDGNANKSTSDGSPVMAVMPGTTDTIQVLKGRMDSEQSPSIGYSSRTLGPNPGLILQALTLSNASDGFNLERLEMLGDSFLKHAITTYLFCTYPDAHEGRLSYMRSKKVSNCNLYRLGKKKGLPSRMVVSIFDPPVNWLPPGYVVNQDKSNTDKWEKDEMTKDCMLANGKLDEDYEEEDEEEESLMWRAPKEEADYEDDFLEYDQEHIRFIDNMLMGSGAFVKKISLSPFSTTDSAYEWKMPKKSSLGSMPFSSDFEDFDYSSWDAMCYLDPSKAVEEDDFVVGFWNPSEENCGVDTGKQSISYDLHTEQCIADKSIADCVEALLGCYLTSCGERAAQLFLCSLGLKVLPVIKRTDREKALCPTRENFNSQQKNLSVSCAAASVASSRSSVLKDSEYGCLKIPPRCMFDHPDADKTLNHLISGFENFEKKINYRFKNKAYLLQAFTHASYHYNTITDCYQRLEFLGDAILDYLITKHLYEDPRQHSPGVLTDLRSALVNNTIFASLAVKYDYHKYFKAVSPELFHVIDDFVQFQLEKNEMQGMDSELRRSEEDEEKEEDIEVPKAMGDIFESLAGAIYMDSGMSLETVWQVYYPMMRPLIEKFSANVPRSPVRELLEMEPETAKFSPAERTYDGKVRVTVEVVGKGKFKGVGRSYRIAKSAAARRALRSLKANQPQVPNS
For `O=S(=O)(c1cccc(-c2cn3cccnc3n2)c1)N1CCCC1`, the z-score was 0.36.
Then `CC(=Nc1ccccc1)c1nc(-c2ccccc2)oc1O`, with 1.37; and `O=S(=O)(c1cccc(-c2cn3ccccc3n2)c1)N1CCCC1`, with -0.49.
As for `Cc1cc(C)c2c(-n3cccc3)c(C(=O)c3ccc(Cl)cc3)sc2n1`, the figure is -2.32; as for `Cn1ccnc1SCC(=O)Nc1cccc2nsnc12`, -4.69.
Then `C=CCOc1cccc(C2c3c(oc4ccccc4c3=O)C(=O)N2c2ccc(C)cn2)c1` (centres undefined), with 0.54; and `COC(=O)C1=C(c2ccccc2)C(c2ccccc2)=C(C(=O)OC)C1=O`, with 3.2 (active); and `COc1cccc(/C=N/NC(=O)c2cc(C)nc3ccc(Br)cc23)c1O`, with 2.93.
Take `CCCCOC(C)n1cc(Br)c(=O)[nH]c1=O` (centres undefined): the z-score is 0.67.
Then `O=c1c(-c2ccc(OC3O[C@H](CO)[C@@H](O)[C@H](O)[C@H]3O)cc2)coc2cc(O)cc(O)c12` (some centres undefined), with 0.24.
Then `O=C1c2cccc3cc(Br)cc(c23)C(=O)N1CCO`, with 2.14; and `CCOC(=O)c1nnn2c1nc(N1CCN(c3ccccc3)CC1)c1ccccc12`, with 0.67; and `COc1cccc(C2Nc3cccc4cccc(c34)N2)c1`, with 3.24 (active).
Then `COCCCNc1nc(-c2ccccc2)cs1`, with 1.18; and `O=C1C(=O)N(CCCn2ccnc2)C(c2ccco2)/C1=C(\O)c1ccccc1` (centres undefined), with 2.79; and `Cc1cc(NC(=O)CCC2COc3ccccc3O2)no1` (centres undefined), with 0.67.
As to `CCOc1ccc(-c2nc(-c3ccc(C)nc3OC)no2)cc1`, the z-score was 0.23.
As for `O=C(c1cccn1-c1ccc(F)cc1)C(F)(F)F`, the figure is -0.2; as for `Cc1cc(C)c(C#N)c(Sc2ccc(Cl)cc2)n1`, -0.54.
Turning to `CCCCc1c(COC)nc(-c2ccc(Cl)cc2)[nH]c1=O`, the z-score is 3.16 (active).
As for `CC(C)N(CCC#N)CN1C(=O)c2ccccc2C1=O`, the figure is 1.63; as for `COc1ccc(-c2n[nH]c(=S)n2-c2ccc(Cl)cc2C)cc1`, -1.05; as for `CC(Oc1cccc2c(=O)c3ccccc3oc12)C(=O)O` (centres undefined), -0.48.
As for `CC1(C)CC(=O)C=C(Nc2ccccc2)C1`, the figure is 2.68; as for `N#Cc1ccsc1N1C(=O)c2ccccc2C1=O`, 0.31.
Then `O=[N+]([O-])c1ccc(Sc2ccc(Cl)cc2)nc1`, with -0.03.
Take `Cc1ccc(S(=O)(=O)Nc2cc(C)cc(C)c2)cc1`: the z-score is 2.36.
As for `CC(=O)C(Cc1ccc([N+](=O)[O-])cc1)(Cc1c(F)cccc1Cl)C(C)=O`, the figure is 3.5 (active); as for `Cc1ccc2nc(-c3cccnc3)[nH]c2c1`, -0.74.
Then `CCCc1n(CC(O)COc2ccc(C)cc2)c2ccccc2[n+]1C` (centres undefined), with -0.91; and `Cc1cc(C)nc(N2CCN(c3ncnc4sc5c(c34)CCCC5)CC2)n1`, with 5.88; and `NC(=S)N/N=C/c1ccc(Cl)c(Cl)c1`, with -1.14.
Then `O=C1/C(=C/c2ccc(Cl)cc2)CCC/C1=C\c1ccc(Cl)cc1`, with -1.13; and `CCS(=O)(=O)n1nc(-c2ccccc2)nc1SCc1ccccc1`, with 3.99 (active).
Consider `CC12CCC(C(=O)O)(CC1=O)C2(C)C` (centres undefined), for which the z-score is 2.29.
Then `C=CCOc1ccc(C(=O)N(Cc2ccc(OC)cc2)C2CCS(=O)(=O)C2)cc1` (centres undefined), with 1.67.
Consider `COc1cccc(C2Nc3ccccc3-c3cc(C)nn32)c1O` (centres undefined), for which the z-score is -0.43.
As to `C=CCc1ccc(OCc2ccc(C(=O)OC)cc2)c(OC)c1`, the z-score was 0.92.
As for `CCc1ccc(C2CC(=O)Nc3n[nH]c(-c4ccc(Cl)cc4)c32)cc1` (centres undefined), the figure is 0.45; as for `Cc1ccc(-c2nnc(N3CCOCC3)c3ccccc23)cc1S(=O)(=O)N1CCCCC1`, -4.68; as for `O=C(Oc1ccc(Cl)cc1Cl)c1ccc(Cl)cc1[N+](=O)[O-]`, 4.36 (active).
Turning to `OC(CN1CCN(C(c2ccccc2)c2ccccc2)CC1)Oc1cccc(C(F)(F)F)c1` (centres undefined), the z-score was 2.86.
Then `CC1(C)S[C@@H]2[C@H](NC(=O)COc3ccccc3)C(=O)N2C1C(=O)O` (some centres undefined) (tested in a mixture with another compound), with -0.17; and `O=C(O)C1C2C=CC(C2)C1C(=O)N1CCN(CCO)CC1` (centres undefined), with 3.56 (active); and `C=CCn1c(SCc2nc3ccccc3[nH]2)nnc1-c1ccccc1`, with 4.03 (active).
Then `Fc1ccc(-n2nnnc2-c2cnc3ccc(Cl)cc3c2-c2ccccc2)cc1`, with 0.2; and `Nc1cccc(CCc2nc3ccccc3[nH]2)c1`, with 1.56.
As to `CCOC(=O)Cc1csc(NC(=O)Nc2ccccc2)n1`, the z-score was -0.51.
For `CCOc1ccc(NS(=O)(=O)c2ccc(Cl)cc2)cc1`, the z-score was 0.5.
As for `COc1cc(C2c3c(oc4ccc(F)cc4c3=O)C(=O)N2Cc2ccccc2)ccc1O` (centres undefined), the z-score is 2.47.
As for `O=C(Nc1ccccc1)O/N=C1\CCSC1`, the figure is 0.99; as for `O=C(O)c1cnc(NCc2ccccc2)s1`, -1.01.
For `CN(C)c1ccc(C2Nc3ccccc3NC3=C2C(=O)CC(c2ccc(Cl)cc2)C3)cc1` (centres undefined), the z-score was 1.16.
Then `CCN(C(=S)Nc1c(C)cccc1C)c1ccccc1`, with 3.03 (active); and `CC1=C(C(=O)OCc2ccccc2)C(c2ccc(O)cc2)C2=C(CCCC2=O)N1` (centres undefined), with 0.01.
As for `O=C(O)/C=C/C(=O)Nc1cccc([N+](=O)[O-])c1`, the figure is 1.26; as for `O=c1[nH]nc(Sc2ncc(Br)cc2[N+](=O)[O-])n1-c1ccc(Cl)cc1`, -0.78; as for `O=C1CC(c2ccc(F)cc2)Cc2nc3nc(C(F)(F)F)nn3cc21` (centres undefined), -0.42.
Then `CCCCSC1=C(C#N)C(=O)NC(C)S1` (centres undefined), with 1.98.
For the compound `COc1ccc(/C=C/c2noc(-c3ccccc3O)n2)cc1OC`, the z-score is 0.89.
Then `CC1=N/C(=C/c2ccccc2Cl)C(=O)O1`, with 3.5 (active); and `COC(=O)C(C(=O)OC)=C(SC)SC`, with -1.16.
Then `CCOC(=O)c1c(C)nn(-c2ncccc2[N+](=O)[O-])c1C`, with -0.17; and `CC(=O)c1ccc(OCc2ccc(Cl)c(Cl)c2)c(C)c1O`, with -0.27.
Then `COc1cccc(N2C(=O)C3ON(c4ccccc4)C(c4ccco4)C3C2=O)c1` (centres undefined), with 1.03.
`Cc1cc(C)c2c(n1)sc1c(=O)n(C)cnc12`: the z-score was 1.74.
As for `COc1ccc(-c2noc(-c3ccc(Br)cc3)n2)cc1`, the figure is 1.15; as for `Cc1ccc(/C(O)=C2\C(=O)C(=O)N(CCCN3CCOCC3)C2c2ccc(C)cc2)cc1` (centres undefined), 0.47.
As for `Cc1ccc2oc(-c3cccc(N4C(=O)c5cccnc5C4=O)c3)nc2c1`, the figure is -1.
Then `O=C1Nc2ccccc2C12NNC(=S)NN2`, with 8.53 (active).
For the compound `COc1ccc(OCCn2cc(C(=O)C3CC3)c3ccccc32)cc1`, the z-score was 3.94 (active).
Then `CCCCCc1c(C)nc(N2CCN(Cc3ccc4c(c3)OCO4)CC2)[nH]c1=O`, with 3.11 (active).
As for `CC1(C)N=C(N)N=C(N)N1c1cc(Cl)c(Cl)cc1Cl`, the figure is -0.47; as for `COc1c(Br)cc([N+](=O)[O-])c(OC)c1C(N)=O`, -0.32.
As for `Cc1ccc2nc(Nc3ncc4c(n3)CC(C)(C)CC4=O)nc(C)c2c1`, the figure is 1.2; as for `Cc1cc(NC(=O)CC(CC(=O)O)c2ccccc2)n(C)n1` (centres undefined), -1.02; as for `CC(C)=NNS(=O)(=O)c1ccc(C)cc1`, -6.01.
With `Cc1nn(Cc2ccc(C(=O)NCc3ccccn3)o2)c(C)c1[N+](=O)[O-]`, the z-score was 1.35.
In the case of `CC(=O)/C(=C\N=S(C)(=O)c1ccc(C)cc1)S(=O)(=O)c1ccc(Cl)cc1` (centres undefined), the z-score is -3.56.
Then `CSc1nnc(/N=C/c2ccccc2O)s1`, with 0.16; and `CCn1c(=O)c2c(n3c(SCC(N)=O)nnc13)-c1ccccc1CC21CCCCC1`, with 5.92 (active).
As for `Cn1c(-c2ccccc2)nc2c(c1=O)C1(CCCCC1)Cc1ccccc1-2`, the figure is -0.41; as for `O=C(O)C1=Cc2cc(Cl)ccc2OC1`, 1.52; as for `CCOC(=O)c1ccc(NCN2C(=O)c3ccccc3C2=O)cc1`, 0.49.
As for `CC(C)c1ccc(C2N3CC4(C)CN2CC(C)(C3)C4)cc1` (centres undefined), the figure is 4.83 (active).
`O=C1CC(Cc2ccc(Cl)cc2)C(=O)N1c1ccccc1` (centres undefined): the z-score is 0.01.
In the case of `CC1=C(C(=O)OC2CCCCC2)C(c2cccnc2)C2=C(CCCC2=O)N1` (centres undefined), the z-score is -0.48.
Then `Cn1c(-c2ccccc2)cnc1NCc1c(F)cccc1Cl`, with 2.86.
On to `COc1cccc(CNCc2ccc3c(c2)OCO3)c1`, for which the z-score is 0.54.
Then `COc1cccc(/C=N/NC(=S)Nc2cc(C(F)(F)F)cc(C(F)(F)F)c2)c1O`, with 5.84 (active).
Then `Cc1nc(-n2cccc2)sc1C(=O)N/N=C/c1ccc(Cl)cc1`, with 0.46.
Then `Nc1n[nH]c2c1CSc1ccc(Cl)cc1-2`, with -4.16; and `COc1ccc(CN2CCN(Cc3ccccc3OC)CC2)cc1Br`, with 3.53 (active); and `Cc1ccc(NC(=O)C/C(N)=N/O)cc1Cl`, with 1.48.
For `CCS(=O)(=O)n1nc(-c2ccc(OC)cc2)nc1SC`, the z-score was 3.58 (active).
Then `S=c1[nH]nc(CSCc2nc(-c3ccccc3)cs2)n1-c1ccc(Cl)cc1`, with -0.05; and `COc1ccc(O)c(C2=NN3C(C2)c2cc(Cl)ccc2OC3c2cccnc2)c1` (centres undefined), with -1.34.
As for `COc1ncnc2sc(C(=O)O)c(C)c12`, the figure is 0.21.
With `O=C1CC(c2ccccc2)N(c2ccc(OC(F)(F)F)cc2)C(=S)N1` (centres undefined), the z-score was -0.98.
